These results are taken from PubChem BioAssay (EPA / NIEHS).

In general, AC50 refers to the concentration at which the activity in the assay is half-maximal.

SMILES strings stand for the structures. The source made the active and inactive calls. How the source made its calls: active means hit-call score of the fitted dose curve at least 0.9, where 1 is the maximum; inactive means score below 0.9.

The experiment can be described thus: CEETOX_H295R_CORTIC: CeeTox H295R High-throughput Steroidogenesis Assay for Corticosterone (CORTIC) (AID 2283437).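 Further: corticosterone secreted into medium quantified by mass spectrometry.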 Particulars: actives raise or lower the signal. As to the method:
CEETOX_H295R is a cell-based, multiplexed-readout assay that uses H295R, a human adrenal gland cell line, with measurements taken at 48 hours after chemical dosing in a 96-well plate.CEETOX_H295R_CORTIC is one of 23 assay component(s) measured or calculated from the CEETOX_H295R assay. It is designed to make measurements of hormone induction, a form of inducible reporter, as detected with absorbance signals by HPLC-MS-MS technology.Data from the assay component CEETOX_H295R_CORTIC was analyzed into 1 assay endpoint. This assay endpoint, CEETOX_H295R_CORTIC, was analyzed with bidirectional fitting relative to DMSO as the negative control and baseline of activity. Using a type of inducible reporter, gain or loss-of-signal activity using HPLC-MS-MS was used to understand synthesis of Corticosterone in H295R cell line at 48hr of chemical exposure. To generalize the intended target to other relatable targets, this assay endpoint is annotated to the steroid hormone intended target family, where the subfamily is glucocorticoids.
Cell culture and media preparation procedures were conducted in accordance with OECD Test No. 456 guidelines, with minor modifications. H295R cells (ATCC CRL-2128) were expanded for 5 passages and frozen in batches in liquid nitrogen. Prior to the steroidogenesis assay, H295R cells were thawed and passed at least 4 times. The maximum passage was 10. Cells were maintained in a 1:1 mixture of DMEM/F12 supplemented with 5ml/L ITS+ Premix (BD Bioscience) and 12.5 ml/L Nu-Serum (BD Bioscience). After seeding cells into 96-well plates at 50-60% confluency, cells were allowed to adhere overnight. Prior to chemical testing, culture medium was replaced with 175 uL medium containing 10 uM forskolin to stimulate steroidogenesis for 48 hours. Following prestimulation, forskolin medium was replaced with medium containing test chemical solubilized in DMSO (ensuring a final concentration of 0.1% DMSO). Test chemicals were incubated for 48 hours, then the medium was removed and split into 2 vials containing approximately 75uL each, and stored at -80 C prior to hormone analysis. For steroid quantification, media samples were shipped to OpAns, LLC (Durham, NC) on dry ice, and samples were thawed to room temperature prior to liquid-liquid extraction. Steroid hormones were extracted from media samples using methyl tertbutyl ether (MTBE). An extra derivatization with dansyl chloride was included for estrogen (estrone and estradiol) detection only. Steroid hormones were separated by HPLC, eluted using a reverse phase C18 gradient with electrospray positive ionization, followed by quantification by tandem mass spectrometry (MS/MS). Data were acquired on a MassHunter Workstation Acquisition version B03.01 (Agilent Technologies, Inc.) and processed using MassHunter Quantitative Analysis for QQQ. Accuracy was determined for each hormone analyte from 3 standards to determine upper and lower limits of quantification (ULOQ and LLOQ, respectively) using a 7-point standard curve. Precision and accuracy of the extraction and quantification methods were calculated as the percent relative standard deviation (%RSD) of the spiked standards and percent spiked standard recovered, respectively. […] Test medium was removed following chemical exposure, and cell viability was evaluated in the same wells by MTT. MTT procedures were as follows: after removal of test medium, 500 uL of 0.5 mg/ml of 3-[4,5-dimethylthiazol-2-y]2,5-diphenyltetrazoliumbromide solution was added to the cells. Following a 4-hour incubation at 37 C and 5% CO2 to allow formazan-crystal formation, the MTT solution was removed and blue formazan salt crystals were solubilized using 500uL anhydrous isopropanol with shaking for 20 minutes. Absorbance was read at 570 and 650nm using a Packard Fusion microplate reader. Background correction of absorbance units was used to determine percent change relative to controls. […]
As for `CCCc1ccc(O)cc1`, the AC50 was 36.4 µM (active). Consider `COc1ccc2[nH]cc(CCNC(C)=O)c2c1`, for which the AC50 is 10.5 µM (active). Regarding `CCCCCC(=O)O[C@]1(C(C)=O)CC[C@H]2[C@@H]3CCC4=CC(=O)CC[C@]4(C)[C@H]3CC[C@@]21C`, the outcome was inactive. Still for that read-out and setting: under `OCCCO` stands “inactive”; under `O=C(OCc1ccccc1)c1ccccc1O`, “inactive”; under `CC(=N[Si](C)(C)C)O[Si](C)(C)C`, “inactive”. For the molecule `O=C(c1ccc(OCCN2CCCCC2)cc1)c1c(-c2ccc(O)cc2)sc2cc(O)ccc12`, the outcome was inactive. With `CC/C(=C(\c1ccccc1)c1ccc(OCCN(C)C)cc1)c1ccccc1`, the molecule was classed as inactive.

`C[C@]12CC[C@@H]3c4ccc(O)cc4CC[C@H]3[C@@H]1CC[C@@H]2O`: the AC50 is 0.479 µM (active). For `CC=CC(=O)C1=C(C)C=CCC1(C)C`, the outcome was inactive. For `CC(C)(C)c1cccc(O)c1`, the call was inactive. In the case of `c1ccc(OCCOc2ccccc2)cc1`, the result was inactive. For the molecule `CCCCCCCCCCCCN1CCOCC1`, the call was inactive. In the case of `c1coc(CNc2ncnc3nc[nH]c23)c1`, the outcome was inactive. With `C#C[C@]1(O)CC[C@H]2[C@@H]3CCc4cc(O)ccc4[C@H]3CC[C@@]21C`, the AC50 was 0.142 µM (active).

On to `CC(=O)c1ccc2ccccc2c1`, for which the outcome was inactive. Still for that read-out and setting: under `O=c1cc(-c2ccc(O)cc2)oc2cc(O)cc(O)c12` stands “inactive”.
